Shown are actives, neighbours in structure and some others; about 2.2% of the full set was active somewhere.
NOD2-RIPK2 inh – NOD2-RIPK2 protein interaction inhibition | 0.38% of 360,000 active | inhibition, % at 4.98 µM | CHO BLA complementation NOD2-RIPK2, CCF4 ratio | O43353 | AID 624267; in the data active means inhibition above about 21%;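 further: 0% = vehicle only and 100% = reference blocker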
TLR9-MyD88 inh – TLR9-MyD88 interaction inhibition | Q9NR96+Q99836 | CHO BLA complementation TLR9-MyD88, CCF4 FRET ratio | inhibition, % at 4.98 µM | 0.21% of 340,000 active;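 active means inhibition above the mean over all tested compounds plus 3 SD, cut at about 21% in these data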;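 further: 0% = DMSO only wells and 100% = clavulanate BLA inhibitor control wells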
ANO1 activ – activates or potentiates the mouse TMEM16A chloride channel; HEK293 TMEM16A/YFP-H148Q/I152L, iodide quench fluorescence; stronger effect = lower value; B-score at 10 µM; 0.3% of 340,000 active; AID 623877;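 active means fluorescence-ratio B-score plate-corrected deviation score at least 3 library SD below zero, with starting fluorescence score within 5 deviations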;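 further: channel opened by trigger with iodide after compound preincubation; score built on the fluorescence ratio of max minus min over baseline; more negative score means more quench and so TMEM16A activation or potentiation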
TMEM16A inh – mouse TMEM16A channel inhibition, primary screen; Q8BHY3; HEK293 TMEM16A/YFP iodide influx fluorescence, ionomycin; normalized B-score (activity score, 25-100; higher = stronger inhibition) at 10 µM; 1.2% of 310,000 active;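 active means ratio plate-corrected score three or more library SD toward inhibition, starting fluorescence score within five deviations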;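 further: score derived from kinetic fluorescence span divided by baseline fluorescence per well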
GRK2 aptamer HTS – human GRK2 inhibition via aptamer displacement; inhibition of aptamer binding, % at 10 µM; bead flow cytometry, FAM-aptamer displacement from GRK2; P25098; 0.59% of 330,000 active;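 active means inhibition of aptamer binding above 40%, roughly 3 SD of noise, on plates passing a quality check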;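 further: median bead fluorescence of bound FAM aptamer so fluorescent compounds give negative values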
TLR4-MyD88 BLA – blocks binding of human TLR4 to MyD88; O00206+Q99836; HeLa CL3-4 TLR4/MyD88 BLA complementation, FRET ratio; inhibition, % at 8.4 µM; 0.18% of 200,000 active; AID 861; in the data active means inhibition above about 25%;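 further: 0% = vehicle and 100% = reference inhibitor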
Target sequence (O00206 whole entry, looked up): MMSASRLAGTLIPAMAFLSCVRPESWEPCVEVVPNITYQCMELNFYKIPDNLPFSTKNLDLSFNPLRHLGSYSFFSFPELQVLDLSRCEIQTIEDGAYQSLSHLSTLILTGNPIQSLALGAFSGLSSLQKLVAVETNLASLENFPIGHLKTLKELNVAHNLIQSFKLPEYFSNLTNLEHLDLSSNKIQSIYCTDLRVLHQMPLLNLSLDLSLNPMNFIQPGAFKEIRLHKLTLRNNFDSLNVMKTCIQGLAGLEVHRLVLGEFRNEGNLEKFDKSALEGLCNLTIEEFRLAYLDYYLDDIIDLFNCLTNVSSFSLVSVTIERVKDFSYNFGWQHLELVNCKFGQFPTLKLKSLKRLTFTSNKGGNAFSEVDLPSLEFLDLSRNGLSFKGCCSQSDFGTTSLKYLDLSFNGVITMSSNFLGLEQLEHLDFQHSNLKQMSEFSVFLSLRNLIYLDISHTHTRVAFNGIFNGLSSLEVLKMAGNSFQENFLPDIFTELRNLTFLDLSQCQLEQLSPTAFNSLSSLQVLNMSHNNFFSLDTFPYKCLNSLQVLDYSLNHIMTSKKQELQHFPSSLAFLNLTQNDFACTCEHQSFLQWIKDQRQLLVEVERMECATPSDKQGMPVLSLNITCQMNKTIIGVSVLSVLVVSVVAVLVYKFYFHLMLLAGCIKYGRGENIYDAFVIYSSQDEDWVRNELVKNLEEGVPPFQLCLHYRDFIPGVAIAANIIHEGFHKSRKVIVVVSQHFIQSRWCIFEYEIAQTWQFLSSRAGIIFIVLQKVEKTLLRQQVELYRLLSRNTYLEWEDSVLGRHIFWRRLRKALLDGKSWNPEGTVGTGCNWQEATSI
Target sequence (Q99836 whole entry, looked up): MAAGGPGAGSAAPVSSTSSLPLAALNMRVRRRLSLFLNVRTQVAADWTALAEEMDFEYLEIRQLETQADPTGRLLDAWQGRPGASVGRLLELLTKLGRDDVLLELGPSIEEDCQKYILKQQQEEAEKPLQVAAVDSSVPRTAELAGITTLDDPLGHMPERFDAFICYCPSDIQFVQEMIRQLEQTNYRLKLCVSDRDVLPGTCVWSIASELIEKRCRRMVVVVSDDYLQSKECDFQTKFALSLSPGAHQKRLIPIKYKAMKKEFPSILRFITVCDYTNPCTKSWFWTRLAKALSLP
GRK2 inh confirm – human GRK2 inhibition confirmation, cherry pick 1; shares compounds with GRK2 aptamer HTS; bead-bound GRK2, FAM-aptamer displacement, flow cytometry; aptamer displacement, % at 10 µM; 4% of 2,000 active;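 active means aptamer displacement above 40%, near three times the noise of non-fluorescent compounds, on plates passing quality checks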;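 further: negative values mostly reflect intrinsic compound fluorescence rather than true enhancement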
Aptamer quench – quenches fluorescent RNA aptamer, GRK2 hit artifact | shares compounds with GRK2 aptamer HTS | Fluorescent RNA aptamer beads, quenching, flow cytometry; stronger effect = higher value | fluorescence change (kMESF span), kMESF (no concentration beside the values) | 110 tested, under 10 active | AID 504521;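 active means compounds whose bead fluorescence drops by more than 37 kMESF across the dose range, marking them as dye quenchers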
Aptamer quench SP – aptamer fluorescence quenching in GRK2 counter-screen | shares compounds with GRK2 aptamer HTS | Carboxyfluorescein RNA aptamer on beads, flow cytometry quenching; stronger effect = lower value | fluorescence response (% of DMSO), % at 10 µM | 2,000 tested, under 10 active | AID 504580;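 active means compounds that quench the bead-bound fluorescent RNA probe, cutting fluorescence to under half of the solvent control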;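 further: counterscreen run without GRK2 so only probe quenching by compound is measured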
GRK2 CP2 – human GRK2 inhibition confirmation, cherry pick 2; 360 tested, under 10 active; AID 504782; shares compounds with GRK2 aptamer HTS; bead-bound GRK2, FAM-aptamer displacement, flow cytometry; inhibition of aptamer binding, % at 10 µM;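 active means inhibition of aptamer binding above 40%, about triple the noise seen with nonglowing compounds, on plates passing quality control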;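 further: negative values mostly come from compounds that fluoresce themselves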
FAM quench CP2 – counter-screen for GRK2 binding hits: quenchers of fluorescent RNA aptamer | 360 tested, under 10 active | shares compounds with GRK2 aptamer HTS | fluorescence response vs DMSO, % at 10 µM | carboxyfluorescein RNA aptamer beads, flow cytometry quenching; stronger effect = lower value;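 active means response vs DMSO under 50%, meaning signal dropped by over half, treated as fluorescence quencher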;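 further: labelled aptamer on streptavidin beads without GRK2 as a quench counter-screen; 100% = bead fluorescence of DMSO wells and lower means quenching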
An asterisk follows results filed as active; i = inactive; . = no result shown.

SMILES | NOD2-RIPK2 inh | TLR9-MyD88 inh | ANO1 activ | TMEM16A inh | GRK2 aptamer HTS | TLR4-MyD88 BLA | GRK2 inh confirm | Aptamer quench SP | others
O=C(c1ccccc1)c1c2c(cc3sc4ccccc4[n+]13)-c1cccc3cccc-2c13 | -3.3 | -9.3 | i | 100* | 76.0* | -18.6 | 69.8* | 110.4 | Aptamer quench=-5.5
CCOC(=O)CSC1=C(C#N)C(=O)NC(c2ccc(OC)cc2)S1 (stereo unspecified) | -7.5 | -2.0 | i | i | 3.0 | -3.1 | . | .
O=C(CCCSc1nnnn1-c1ccccc1)c1ccc(F)cc1 | . | . | . | . | . | 3.2 | . | .
COc1ccc(NC(=S)Nc2nc(CC(=O)Nc3ccccc3OC)cs2)cc1 | 5.3 | -7.1 | i | i | 2.0 | 10.2 | . | .
O=C(Cn1c(NCCO)nc2ccccc21)NCC1CCCO1 (stereo unspecified) | -10.3 | -0.8 | i | i | 100.0* | -23.7 | -1.6 | 94.8
O=C(O)c1ccc(-c2ccc(/C=c3/sc4nc5ccccc5n4c3=O)o2)cc1Cl | -1.6 | -1.2 | i | i | 80.0* | . | 60.1* | 94.5 | Aptamer quench=10.1
COc1ccc(CNC(=O)C2CCCN(S(=O)(=O)c3ccc4c(c3)C(C)(C)C(=O)N4C)C2)cc1 (stereo unspecified) | 4.3 | -1.4 | i | i | 0.0 | . | . | .
CC(=O)NCCC(=O)Nc1nc2c(ccc3ccccc32)s1 | -12.7 | 7.6 | i | i | 4.0 | . | . | . | GRK2 CP2=8.1;FAM quench CP2=100.0
CCOc1cc(N2CCOCC2)c(OCC)cc1NC(=O)c1ccc(OC)c(S(=O)(=O)N2CCOCC2)c1 | 0.8 | -2.2 | i | . | 1.0 | . | -1.2 | 105.0
Cc1nc(NC(=O)COC(=O)C2=NNC(=O)CC2)c(Cl)cc1Cl | -2.6 | -0.5 | i | i | 55.0* | -4.8 | -0.3 | 93.8
CC1CC(C)CN(C(=O)c2cn(C)c3ccc(S(=O)(=O)N(C)C)cc3c2=O)C1 (stereo unspecified) | -9.9 | -0.5 | i | i | 86.0* | -2.0 | 1.2 | 102.8
Cc1ccc(CCSCC(=O)O)cn1 | 3.3 | -21.7 | i | i | 74.0* | 10.2 | 3.0 | 100.0
O=C(Nc1cccc(Cl)c1)c1cnc[nH]1 | -8.0 | -4.0 | . | i | 58.0* | . | 3.5 | 92.2
COc1ccc(-c2cn[nH]c2N)cc1 | 3.1 | -2.6 | i | i | 63.0* | -7.9 | 2.2 | 81.6
Cc1ccc(CNC(=O)CNS(=O)(=O)c2ccc3c(c2)C(C)(C)C(=O)N3C)cc1 | -2.6 | 0.9 | i | i | 0.0 | . | . | .
Cc1nnc2sc(SCc3ccc(Br)cc3)nn2c1=O | 9.8 | 5.4 | i | i | 0.0 | -11.7 | . | .
O=C(CSc1nnc(Nc2ccccc2F)s1)NC(=O)CN1CCCC1=O | 4.4 | -2.8 | i | . | 47.0* | . | 25.9 | 98.3
C=C(C)CSc1nc2sc3c(c2c(=O)n1-c1ccc(C)cc1)CCN(C)C3 | -10.5 | -3.2 | i | . | . | . | 0.1 | 100.6
CC(=O)OCCCNc1cc(SCc2ccco2)c2nonc2c1[N+](=O)[O-] | -20.1 | -1.1 | i | i | 4.0 | 6.7 | . | .
O=C(CCCCCN1C(=O)[C@@H]2Cc3ccccc3CN2C1=O)Nc1cccc(F)c1 | 2.6 | -5.0 | i | 25* | 0.0 | . | 2.5 | 95.8
Cc1cccc(C)c1NC(=O)C(CCc1ccccc1)n1c(=O)c(-c2ccccc2)nc2ccccc21 (stereo unspecified) | 11.4 | . | . | . | . | . | . | .
COc1ccc(NC(=O)CN(C)C(=O)c2ccccc2OCC(=O)Nc2cccc(C(F)(F)F)c2)cc1 | 11.4 | -0.5 | i | i | 0.0 | . | . | .
O=C(c1ccc(Cn2cc([N+](=O)[O-])cn2)o1)N1CCCCCC1 | -11.0 | 6.9 | i | i | 1.0 | . | . | .
O=C(/C=C/c1ccco1)NCc1ccco1 | -0.4 | . | i | i | 60.0* | . | 0.3 | 93.5
Cc1cc(=O)c2ccccc2[nH]1 | -5.0 | 8.6 | i | i | 37.0 | 1.7 | 0.5 | 98.1
SMILES | NOD2-RIPK2 inh | TLR9-MyD88 inh | ANO1 activ | TMEM16A inh | GRK2 aptamer HTS | TLR4-MyD88 BLA | GRK2 inh confirm | Aptamer quench SP | others
O=C(NCCCN1CCN(c2ccccc2F)CC1)Nc1ccc(F)cc1 | 4.7 | -3.9 | i | i | 0.0 | 2.6 | -1.1 | 100.6
CCc1sc(C(=O)NCCCn2ccnc2)cc1Br | 3.3 | -3.0 | i | i | 0.0 | . | . | .
CCCN1C2CCCC1CC(NC(=O)c1ccccc1OCC)C2 (stereo unspecified) | -10.2 | -7.2 | i | i | 0.0 | 0.0 | . | .
COc1cccc(-c2cc(C(=O)Nc3ccc(OC)c(OC)c3)no2)c1 | 2.4 | 5.3 | i | i | 98.0* | 7.7 | 3.3 | 98.7
Cc1ccc(S(=O)(=O)C2(C(=O)NC3CCCC3)CC2)cc1 | -4.6 | 1.9 | i | i | 0.0 | -3.3 | . | . | GRK2 CP2=-27.8;FAM quench CP2=103.0
O=P(c1ccccc1)(c1ccccc1)c1cc(S(=O)(=O)O)ccc1O | -2.5 | 6.8 | i | i | 74.0* | . | 52.4* | 98.4 | Aptamer quench=1.5
COc1cccc(C(=O)N2CCC[C@@H]2C(=O)N2CCC[C@H]2C(=O)NCc2ccncc2)c1 | 0.6 | . | . | . | . | . | . | .
C=CCOc1cccc(C(=O)N2CCCC(Nc3ccc4c(c3)OCCO4)C2)c1 (stereo unspecified) | -11.1 | -4.9 | i | i | 5.0 | . | . | .
O=C1Nc2cc(C(F)(F)F)ccc2N2CCCCC12 (stereo unspecified) | -2.5 | -0.3 | i | i | 52.0* | . | . | . | GRK2 CP2=27.1;FAM quench CP2=94.0
Cc1ccc(/C=N/NS(=O)(=O)c2ccc([N+](=O)[O-])cc2)o1 | -7.7 | -5.5 | i | i | . | -4.6 | . | .
COc1ccc([C@@H]2CC(=O)c3c(O)cc(O[C@@H]4O[C@H](CO[C@@H]5O[C@@H](C)[C@H](O)[C@@H](O)[C@H]5O)[C@@H](O)[C@H](O)[C@H]4O)cc3O2)cc1O | -8.3 | -4.9 | i | i | 56.0* | . | 8.5 | 111.0
CCOc1ccccc1NC(=O)CCS(=O)(=O)c1ccc2c(c1)CC(C)N2C(C)=O (stereo unspecified) | -11.9 | 8.4 | i | i | 1.0 | . | . | .
O=C1/C(=C/Nc2ccc3c(c2)OCO3)CCc2ccccc21 | -13.9 | 13.8 | i | i | 0.0 | 12.2 | . | .
